# Data: the supplement of paper PMC8728848
# This excerpt belongs to a sample that is enriched for the strongest signals.
# B1: Jacalin (Artocarpus integrifolia) (protein)
# chain: MAYSSLLSLSVLALLFSISSADTRKWFLANGINQNPIGIIEAAVGVSEDLLNLNGMEAKNDEQSGISQTVIVGPWGAKVSTSSNGKAFDDGAFTGIREINLSYNKETAIGDFQVVYDLNGSPYVGQNHKSFITGFTPVKISLDFPSEYIMEVSGYTGNVSGYVVVRSLTFKTNKKTYGPYGVTSGTPFNLPIENGLIVGFKGSIGYWLDYFSMYLSL
# Assays:
# Assay in all cases: glycan array binding signal (z-score within array); higher = stronger binding
# Conditions in all cases: glycan notation: IUPAC condensed, linker removed
# Fuc(a1-2)Gal(b1-3)GalNAc = target: Fuc(a1-2)Gal(b1-3)GalNAc
# In short: (§1)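 Arrays were curated from the Consortium for Functional Glycomics database, 3228 in total, and kept only where the protein sequence was available. Binding is expressed as a within-array Z-score. This score was averaged across arrays of the same protein sequence at different concentrations or buffers and across linkers, and negative values can be read as non-binding.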
# Fuc(a1-2)Gal(b1-4)Glc6S = target: Fuc(a1-2)Gal(b1-4)Glc6S
# In short: as §1
# [1] = target: Fuc(a1-2)Gal(b1-4)GlcNAc(b1-3)GalNAc
# In short: as §1
# [2] = target: Fuc(a1-2)Gal(b1-4)[Fuc(a1-3)]GlcNAc(b1-2)[Fuc(a1-2)Gal(b1-4)[Fuc(a1-3)]GlcNAc(b1-4)]Man(a1-3)[Fuc(a1-2)Gal(b1-4)[Fuc(a1-3)]GlcNAc(b1-2)Man(a1-6)]Man(b1-4)GlcNAc(b1-4)GlcNAc
# In short: as §1
# [3] = target: Fuc(a1-2)[Gal(a1-3)]Gal(b1-3)GlcNAc(b1-2)Man(a1-3)[Fuc(a1-2)[Gal(a1-3)]Gal(b1-3)GlcNAc(b1-2)Man(a1-6)]Man(b1-4)GlcNAc(b1-4)[Fuc(a1-6)]GlcNAc
# In short: as §1
# [4] = target: Fuc(a1-2)[Gal(a1-3)]Gal(b1-3)GlcNAc(b1-6)GalNAc
# In short: as §1
# [5] = target: Fuc(a1-2)[Gal(a1-3)]Gal(b1-4)GlcNAc(b1-2)Man(a1-3)[Fuc(a1-2)[Gal(a1-3)]Gal(b1-4)GlcNAc(b1-2)Man(a1-6)]Man(b1-4)GlcNAc(b1-4)[Fuc(a1-6)]GlcNAc
# In short: as §1
# [6] = target: Fuc(a1-2)[Gal(a1-3)]Gal(b1-4)GlcNAc(b1-3)[Fuc(a1-2)[Gal(a1-3)]Gal(b1-4)GlcNAc(b1-6)]GalNAc
# In short: as §1
# [7] = target: Fuc(a1-2)[Gal(a1-3)]Gal(b1-4)GlcNAc(b1-6)GalNAc
# In short: as §1
# [8] = target: Fuc(a1-2)[GalNAc(a1-3)]Gal(b1-4)GlcNAc(b1-2)Man
# In short: as §1
# [9] = target: Fuc(a1-2)[GalNAc(b1-3)]Gal
# In short: as §1
# [10] = target: Fuc(a1-3)[Gal(b1-4)]Glc6S
# In short: as §1
# [11] = target: Fuc(a1-3)[Gal(b1-4)]GlcNAc(b1-2)Man(a1-3)[Fuc(a1-3)[Gal(b1-4)]GlcNAc(b1-2)Man(a1-6)]Man(b1-4)GlcNAc(b1-4)GlcNAc
# In short: as §1
# [12] = target: Gal(a1-3)Gal(b1-4)[Fuc(a1-3)]GlcNAc
# In short: as §1
# [13] = target: Gal(b1-3)GlcNAc(b1-3)Gal(b1-4)Glc
# In short: as §1
# [14] = target: Gal(b1-3)GlcNAc(b1-3)Gal(b1-4)GlcNAc(b1-2)[Gal(b1-3)GlcNAc(b1-3)Gal(b1-4)GlcNAc(b1-6)]Man(a1-6)[Gal(b1-3)GlcNAc(b1-3)Gal(b1-4)GlcNAc(b1-2)Man(a1-3)]Man(b1-4)GlcNAc(b1-4)[Fuc(a1-6)]GlcNAc
# In short: as §1
# [15] = target: Gal(b1-4)GlcNAc(b1-3)Gal(b1-4)GlcNAc(b1-3)Gal(b1-4)GlcNAc(b1-3)Gal(b1-4)GlcNAc(b1-2)Man(a1-3)[Gal(b1-4)GlcNAc(b1-3)Gal(b1-4)GlcNAc(b1-3)Gal(b1-4)GlcNAc(b1-3)Gal(b1-4)GlcNAc(b1-2)Man(a1-6)]Man(b1-4)GlcNAc(b1-4)[Fuc(a1-6)]GlcNAc
# In short: as §1
# [16] = target: Gal(b1-4)GlcNAc(b1-3)Gal(b1-4)GlcNAc(b1-6)[Gal(b1-3)]GalNAc
# In short: as §1
# Gal3S(b1-3)GalNAc = target: Gal3S(b1-3)GalNAc
# In short: as §1
# [17] = target: GalNAc(a1-3)GalNAc(b1-3)Gal(a1-4)Gal(b1-4)Glc
# In short: as §1
# GalNAc(b1-3)GalNAc = target: GalNAc(b1-3)GalNAc
# In short: as §1
# [18] = target: GlcNAc(a1-4)Gal(b1-3)GlcNAc
# In short: as §1
# [19] = target: GlcNAc(a1-4)Gal(b1-4)GlcNAc(b1-3)Gal(b1-4)GlcNAc(b1-3)Gal(b1-4)GlcNAc
# In short: as §1
# [20] = target: GlcNAc(b1-2)Gal(b1-3)GalNAc
# In short: as §1
# [21] = target: GlcNAc(b1-2)Man(a1-3)[GlcNAc(b1-2)Man(a1-6)]Man(b1-4)GlcNAc(b1-4)[Fuc(a1-6)]GlcNAc
# In short: as §1
# [22] = target: GlcNAc(b1-3)Gal(b1-4)GlcNAc(b1-3)Gal(b1-4)GlcNAc(b1-2)Man(a1-3)[GlcNAc(b1-3)Gal(b1-4)GlcNAc(b1-3)Gal(b1-4)GlcNAc(b1-2)Man(a1-6)]Man(b1-4)GlcNAc(b1-4)[Fuc(a1-6)]GlcNAc
# In short: as §1
# [23] = target: GlcNAc(b1-3)Gal(b1-4)GlcNAc(b1-3)Gal(b1-4)GlcNAc(b1-2)[GlcNAc(b1-3)Gal(b1-4)GlcNAc(b1-3)Gal(b1-4)GlcNAc(b1-6)]Man(a1-6)[GlcNAc(b1-3)Gal(b1-4)GlcNAc(b1-3)Gal(b1-4)GlcNAc(b1-2)Man(a1-3)]Man(b1-4)GlcNAc(b1-4)[Fuc(a1-6)]GlcNAc
# In short: as §1
# [24] = target: GlcNAc(b1-3)Gal(b1-4)GlcNAc(b1-3)Gal(b1-4)GlcNAc(b1-3)Gal(b1-4)GlcNAc(b1-2)Man(a1-3)[GlcNAc(b1-3)Gal(b1-4)GlcNAc(b1-3)Gal(b1-4)GlcNAc(b1-3)Gal(b1-4)GlcNAc(b1-2)Man(a1-6)]Man(b1-4)GlcNAc(b1-4)GlcNAc
# In short: as §1
# [25] = target: GlcNAc(b1-3)Gal(b1-4)GlcNAc(b1-3)Gal(b1-4)GlcNAc(b1-3)Gal(b1-4)GlcNAc(b1-2)Man(a1-3)[GlcNAc(b1-3)Gal(b1-4)GlcNAc(b1-3)Gal(b1-4)GlcNAc(b1-3)Gal(b1-4)GlcNAc(b1-2)Man(a1-6)]Man(b1-4)GlcNAc(b1-4)[Fuc(a1-6)]GlcNAc
# In short: as §1
# [26] = target: GlcNAc(b1-3)Gal(b1-4)GlcNAc(b1-3)Gal(b1-4)GlcNAc(b1-3)Gal(b1-4)GlcNAc(b1-2)[GlcNAc(b1-3)Gal(b1-4)GlcNAc(b1-3)Gal(b1-4)GlcNAc(b1-3)Gal(b1-4)GlcNAc(b1-6)]Man(a1-6)[GlcNAc(b1-3)Gal(b1-4)GlcNAc(b1-3)Gal(b1-4)GlcNAc(b1-3)Gal(b1-4)GlcNAc(b1-2)Man(a1-3)]Man(b1-4)GlcNAc(b1-4)[Fuc(a1-6)]GlcNAc
# In short: as §1
binder,measurement,setting,value
B1,glycan array binding signal (z-score),Fuc(a1-2)Gal(b1-3)GalNAc,0.218
same,glycan array binding signal (z-score),Fuc(a1-2)Gal(b1-4)Glc6S,-0.249
same,glycan array binding signal (z-score),[1],0.829
same,glycan array binding signal (z-score),[2],-0.131
same,glycan array binding signal (z-score),[3],-0.249
same,glycan array binding signal (z-score),[4],-0.265
same,glycan array binding signal (z-score),[5],-0.211
same,glycan array binding signal (z-score),[6],-0.332
same,glycan array binding signal (z-score),[7],-0.217
same,glycan array binding signal (z-score),[8],-0.29
same,glycan array binding signal (z-score),[9],0.341
same,glycan array binding signal (z-score),[10],-0.23
same,glycan array binding signal (z-score),[11],-0.259
same,glycan array binding signal (z-score),[12],-0.268
same,glycan array binding signal (z-score),[13],-0.279
same,glycan array binding signal (z-score),[14],-0.084
same,glycan array binding signal (z-score),[15],0.12
same,glycan array binding signal (z-score),[16],0.001
same,glycan array binding signal (z-score),Gal3S(b1-3)GalNAc,1.89
same,glycan array binding signal (z-score),[17],-0.256
same,glycan array binding signal (z-score),GalNAc(b1-3)GalNAc,3.34
same,glycan array binding signal (z-score),[18],0.435
same,glycan array binding signal (z-score),[19],2.63
same,glycan array binding signal (z-score),[20],2.21
same,glycan array binding signal (z-score),[21],0.257
same,glycan array binding signal (z-score),[22],2.52
same,glycan array binding signal (z-score),[23],2.41
same,glycan array binding signal (z-score),[24],3.65
same,glycan array binding signal (z-score),[25],3.32
same,glycan array binding signal (z-score),[26],4.09
